Screening results from PubChem.
Kir21 inh: Kir2.1 (mouse) channel inhibition | P35561 | HEK293-Kir2.1, FluxOR thallium flux fluorescence; active compounds read low | B-score at 10 µM | hit rate 0.85% among 310,000 | AID 1672;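 active means fluorescence ratio B-score at or below minus 3 SD of library scores, with starting-brightness B-score within 2 SD, cut at about -4.2 in these data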;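 further: channel flux triggered by added potassium and thallium sulfate stimulus; B-score of peak minus minimum fluorescence over baseline after thallium stimulus; more negative B-score means stronger Kir2.1 block with less thallium influx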
Target sequence (P35561 whole entry, looked up): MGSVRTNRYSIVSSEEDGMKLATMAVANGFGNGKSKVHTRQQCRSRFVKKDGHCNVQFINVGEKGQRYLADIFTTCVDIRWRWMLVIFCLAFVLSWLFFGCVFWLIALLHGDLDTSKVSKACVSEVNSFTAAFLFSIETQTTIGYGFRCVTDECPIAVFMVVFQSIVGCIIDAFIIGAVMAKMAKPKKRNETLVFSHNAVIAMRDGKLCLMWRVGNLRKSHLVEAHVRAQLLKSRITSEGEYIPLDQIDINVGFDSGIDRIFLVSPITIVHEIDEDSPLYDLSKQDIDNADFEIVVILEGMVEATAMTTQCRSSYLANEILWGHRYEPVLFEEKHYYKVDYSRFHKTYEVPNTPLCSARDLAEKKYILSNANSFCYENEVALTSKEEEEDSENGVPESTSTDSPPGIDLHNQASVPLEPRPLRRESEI
FID counter: fluorescent intercalator displacement, NS3 helicase counter-screen; hit rate 0.17% among 290,000; DNA fluorescent intercalator displacement, fluorescence; inhibition, % at 7.9 µM; in the data active means inhibition above about 37%;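 further: 0% = vehicle and 100% = reference compound; higher means more ethidium bromide displaced from hairpin DNA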
M18AAP inhibitor: blocks P. falciparum M18 aspartyl aminopeptidase; recombinant PfM18AAP, H-Glu-NHMec fluorogenic cleavage; inhibition, % at 7.35 µM; hit rate 1.2% among 290,000; AID 1822;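 active means inhibition above the campaign mean inhibition over all tested compounds plus 3 SD, cut at about 28% in these data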;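 further: 0% = plate median of test compound wells and 100% = 2 mM ZnCl2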
Rce1 inh: yeast Ras-converting enzyme inhibition; yeast membranes, quenched prenylated peptide cleavage fluorescence; calls only; hit rate 0.27% among 290,000;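 active means fall in fluorescence gain of 50% or more versus controls, with final raw signal at or below 3038400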;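 further: plate controls were neutral control wells for no effect and wells lacking membranes for full effect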
* hit, by the source's call; i = inactive; ? = inconclusive; . = no result given; + = active, no number. Rows were chosen to be rich in hits. Some 2.3% of all compounds tested hit in one or more screens of this group.

SMILES | Kir21 inh | FID counter | M18AAP inhibitor | Rce1 inh
Cc1cccnc1NC(=O)c1ccc(Cl)c(S(=O)(=O)N2CCCCC2)c1 | -0.34 | . | . | i
O=Cc1cccc(Oc2ncccn2)c1 | -2.9 | -2 | 2 | i
OC(CN1CCc2ccccc2C1)c1ccccc1 (configuration not stated) | 0.94 | -3 | -12 | i
Cc1cc(-c2nnc(SCC(=O)Nc3nc(-c4ccccc4)cs3)o2)no1 | 0.67 | -21 | 30* | i
COc1ccc(C(C)=O)cc1COc1ccc(Cl)cc1Cl | 0.74 | 2 | 1 | i
Cc1cc(Br)ccc1OCCNCc1ccccc1 | -10* | 38* | 6 | i
CC(=O)c1ccc(OCCCC(=O)N2CCN(S(=O)(=O)c3ccc(C)cc3C)CC2)cc1 | 0.52 | . | . | i
Cc1ccc(NC(=O)c2ccc3nc(N4CCOCC4)sc3c2)c(Cl)c1 | -3.5 | -25 | 29* | i
O=C1CC(c2ccc(Cl)cc2)c2c(O)cc(O)cc2O1 (configuration not stated) | -1.7 | 0 | 6 | i
CCCn1c(COc2ccccc2OC)nc2ccccc21 | -4.3* | -35 | -9 | i
CC(=O)c1c(C)nc(-c2ccccc2)nc1N | 0.62 | 6 | -1 | +
O=C(Nc1ccc(F)cc1)NC1CCN(Cc2ccccc2)CC1 | -5.2* | 10 | 0 | i
Cc1cc2c(c(=O)n1CCCn1ccnc1)C(c1ccco1)C(C#N)=C(N)O2 (configuration not stated) | -2.7 | 13 | 28* | i
CC(C)(C)c1cc(Cl)ccc1OCCn1ccnc1 | -5.6* | 21 | -9 | i
COc1cc(C)c(S(=O)(=O)NOCc2ccccc2)c(C)c1C | -7.1* | -27 | 3 | i
N#CC1=C(N)C(C#N)(C#N)C(c2cccnc2)C2CCCC=C12 (configuration not stated) | -0.57 | -2 | 21 | i
N#Cc1c(NC(=O)C(=O)NCCCN2CCOCC2)sc2c1CCC2 | -0.97 | -3 | 20 | i
COc1cccc(Nc2ccc(C(=O)O)cc2N)c1 | 2 | -30 | 5 | ?
COc1ccc(S(=O)(=O)Oc2cccc(C(=S)N3CCOCC3)c2)cc1 | -3.1 | -24 | 6 | .
Cc1onc(-c2ccccc2Cl)c1C(O)c1ccc(F)cc1 (configuration not stated) | -3.4 | -13 | 4 | i
CN(C)c1ccc(NC(=O)C2C3C=CC(C3)C2C(=O)O)cc1 (configuration not stated) | 0.84 | 11 | 55* | i
O=[N+]([O-])/C=C/c1c(OCc2ccccc2)ccc2ccccc12 | -7.9* | -1 | 13 | i
CCCCn1c(N)c(N(CCC(C)C)C(=O)c2ccc(C)c(S(=O)(=O)N3CCOCC3)c2)c(=O)[nH]c1=O | -1.5 | . | . | i
CN(C(=O)Nc1cnc2ccccc2c1)c1ccccc1 | -0.24 | 0 | 5 | i
O=C(Nc1cnccn1)c1ccc(F)cc1Cl | 1.6 | -1 | 5 | i
SMILES | Kir21 inh | FID counter | M18AAP inhibitor | Rce1 inh
CCOC(=O)NC1(NCc2ccccc2)Oc2ccccc2O1 | . | -2 | 54* | i
Cc1ccc(CN2CCN(Cc3ccccc3C(F)(F)F)CC2)cc1 | -4.5* | 11 | 17 | i
Cc1ccccc1N1C(=O)CC(Nc2ccc3c(c2)OCO3)C1=O (configuration not stated) | 1.8 | -2 | 30* | i
CCc1noc(C)c1C(=O)N1CCSC1=Nc1cccc(Cl)c1C | -3.5 | -35 | 4 | i
COc1ccc(CC(=O)NNC(=O)c2cnccn2)cc1 | -0.53 | -7 | 29* | i
Cc1ccc(C(=O)C(c2ccccc2)N2Cc3ccccc3C2=N)cc1 (configuration not stated) | -8.3* | -14 | -2 | i
COc1ccccc1NCCC(=O)OCC(=O)NC1CCCCCC1 | -7.7* | -27 | 12 | i
CC(=O)c1ccc(NC(=O)CNCC(c2ccccc2)N(C)C)cc1 (configuration not stated) | 0.18 | 11 | 1 | i
S=c1[nH]nc(CN2CCCCC2)n1-c1ccc(Cl)cc1 | 0.29 | -4 | 13 | i
C#CCOCCOCCOCCNc1nc(N2CCN(C(=O)C(Cc3cc4ccccc4[nH]3)n3cc(C(N)Cc4ccc(O)cc4)nn3)CC2)nc(N2CCN(C(=O)C(Cc3cc4ccccc4[nH]3)n3cc(C(N)Cc4ccc(O)cc4)nn3)CC2)n1 (configuration not stated) | -0.77 | 52* | 3 | i
Cc1nc(CS(=O)(=O)c2ccc(Cl)cc2)cc(Sc2ccc(Cl)cc2)n1 | -4.8* | -21 | -4 | i
c1ccc(Nc2ncnc3c2oc2ccccc23)cc1 | -0.38 | -5 | 2 | i
CCCCc1cc(=O)oc2cc(OCC(=O)N3CCOCC3)ccc12 | 0.41 | -27 | 5 | +
CC1CCN(c2ccc3nnc(CCC(=O)N4CCCCC4)n3n2)CC1 | -0.4 | -41 | 0 | i
COc1ccccc1C1(O)C(=O)Nc2ccc(C)cc21 (configuration not stated) | -1.8 | -3 | -2 | i
COc1ccc(-c2oc(NC(=O)CCl)c(C#N)c2-c2ccc(OC)cc2)cc1 | -0.02 | -16 | -4 | i
O=C(Nc1ccc2c(c1)OCO2)NC1CCN(Cc2ccccc2)CC1 | -1.3 | 8 | -4 | i
COc1ccc(-c2nn(-c3ccccc3)cc2/C=N/N2C(=O)CSC2=S)cc1 | -1.5 | -7 | 26 | i
CCOC(=O)c1c(NC(=O)C2CCCO2)sc(C)c1C (configuration not stated) | 1.1 | -12 | -7 | i
CCOc1ccccc1CN1CCNC(=O)C1CC(=O)NCCc1ccccn1 (configuration not stated) | -0.1 | -11 | -10 | i
CCN1CCN(C(=O)C2CCN(c3nnc(C)c4c(C)n(-c5ccc(C)cc5)nc34)CC2)CC1 | -0.4 | 43* | 4 | i
O=C(CCSc1ccccn1)c1ccccc1 | -2 | -4 | 55* | i
OCCCNc1c2ccccc2nc2ccccc12 | -1.3 | 45* | -8 | i
CC(C)=CCc1c(O)cc(O)c2c1OC(c1ccc(O)cc1)CC2=O (configuration not stated) | -6.4* | . | . | .
Cc1cc(Cl)c2oc(C(=O)N3CCN(C(=O)c4ccco4)CC3)c(C)c2c1 | 1.1 | -49 | -5 | +
SMILES | Kir21 inh | FID counter | M18AAP inhibitor | Rce1 inh
O=C(NCC(=O)N1CCN(c2ccccc2)CC1)c1ccc(Br)o1 | 0.64 | -13 | 4 | i
CN(C(=O)CCNC(=O)Cn1cnc2ccccc2c1=O)c1ccccc1F | -0.77 | -4 | -4 | i
Cc1oc(-c2cccc(Cl)c2)nc1CN1CCC(C(=O)NCCCN2CC(C)CC(C)C2)CC1 (configuration not stated) | -0.51 | 32 | -1 | i
CCCCCc1ccc(OCCCC[n+]2ccc(C)cc2)c(CCCCC)c1 | -9.1* | 37* | 5 | i
COc1ccccc1CN1CCNC(=O)C1CC(=O)NCc1cn(C)nc1C (configuration not stated) | -0.73 | -5 | 8 | i
Oc1ccc(C2=CSC3=NCCN23)cc1O | 1.2 | -1 | 55* | i
COc1cccc(NC(=S)NC(=O)c2cccnc2)c1 | -0.46 | -14 | 8 | i
